The record followed here is PubChem BioAssay AID485346 (Sanford-Burnham Center for Chemical Genomics, 2010).

Among all 330,000 compounds or so, about 10,000 (3%) were called active.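 Rule for the calls: active = inhibition of at least 50% at 8 µM in the primary screen; inactive = the rest.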 The list comes from a sample in which actives are over-represented; it also holds similar structures and randomly drawn compounds.

Protein Mdm4 (Homo sapiens) + E3 ubiquitin-protein ligase Mdm2 (Homo sapiens), sequence (O15151 whole entry, looked up): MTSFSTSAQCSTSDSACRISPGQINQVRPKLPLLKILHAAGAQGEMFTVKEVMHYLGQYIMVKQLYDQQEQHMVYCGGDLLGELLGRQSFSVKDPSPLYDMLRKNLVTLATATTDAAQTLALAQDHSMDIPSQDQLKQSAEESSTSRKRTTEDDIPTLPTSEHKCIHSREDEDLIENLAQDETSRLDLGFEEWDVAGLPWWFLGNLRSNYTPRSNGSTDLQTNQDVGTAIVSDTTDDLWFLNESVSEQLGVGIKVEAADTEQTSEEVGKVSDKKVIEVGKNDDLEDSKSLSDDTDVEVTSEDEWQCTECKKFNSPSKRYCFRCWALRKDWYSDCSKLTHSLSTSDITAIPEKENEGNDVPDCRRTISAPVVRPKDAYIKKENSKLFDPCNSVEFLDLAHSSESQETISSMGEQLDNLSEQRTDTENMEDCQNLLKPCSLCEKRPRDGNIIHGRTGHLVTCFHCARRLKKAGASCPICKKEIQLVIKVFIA
Protein Mdm4 (Homo sapiens) + E3 ubiquitin-protein ligase Mdm2 (Homo sapiens), sequence (Q00987 whole entry, looked up): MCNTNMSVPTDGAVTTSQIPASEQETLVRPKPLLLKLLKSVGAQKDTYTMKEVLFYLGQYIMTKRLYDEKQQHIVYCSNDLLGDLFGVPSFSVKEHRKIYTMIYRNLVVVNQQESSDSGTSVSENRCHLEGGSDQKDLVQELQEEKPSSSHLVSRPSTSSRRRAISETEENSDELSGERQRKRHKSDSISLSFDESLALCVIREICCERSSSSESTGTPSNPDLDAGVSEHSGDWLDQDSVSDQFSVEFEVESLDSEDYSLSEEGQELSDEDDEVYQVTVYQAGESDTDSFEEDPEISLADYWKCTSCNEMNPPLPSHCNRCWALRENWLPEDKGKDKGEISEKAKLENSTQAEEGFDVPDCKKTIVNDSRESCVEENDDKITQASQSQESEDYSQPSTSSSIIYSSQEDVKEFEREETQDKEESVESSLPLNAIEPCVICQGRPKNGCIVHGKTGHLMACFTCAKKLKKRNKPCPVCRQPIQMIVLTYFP

This experiment addresses Protein Mdm4 (Homo sapiens) + E3 ubiquitin-protein ligase Mdm2 (Homo sapiens) (UniProt O15151+Q00987). The experiment can be described thus: disruptors of Mdm2/MdmX RING complex – cell-based, luminescence, split luciferase, SaOS-2, uHTS, primary screen (AID 485346). The note with it: SaOS-2 split-luciferase Mdm2/MdmX complementation, at 8 µM, hits give high values.
For the molecule `NNC(=O)c1nnn(-c2nonc2N)c1CN1CCCC1`, the inhibition – broadly, the change of the read-out against control, counted positive when it falls – was 4.39% (inactive).

For `COCCCNC(=S)NCCNc1nc2cc(C)c(C)cc2cc1C#N`, the inhibition is -28.9% (inactive).

For `Cc1[nH]c(=O)c(C(=O)/C=C/c2ccccc2)c2c1CCCC2`, the inhibition was 70.9% (active).

As to `CC(=O)c1ccc(S(=O)(=O)N2CCN(C(=O)/C=C/c3ccc4ccccc4n3)CC2)cc1`, the inhibition is 79.9% (active).

As to `Cc1c(NS(=O)(=O)c2cc(C(=O)NCCc3ccc(F)cc3)cc(Cl)c2Cl)c(=O)n(-c2ccccc2)n1C`, the inhibition is 1.11% (inactive).

With `CC1CN(C(=O)CCC(=O)NCCCN2CCC(Cc3ccccc3)CC2)c2cc(Cl)ccc2O1` (stereo not drawn), the inhibition is 90.6% (active).

Consider `O=c1c2c3c(sc2n(CCN2CCCC2)c(=O)n1Cc1ccccc1)CCCCC3`, for which the inhibition was 28.5% (inactive).

For the molecule `CC(C)(C)OC(=O)NNc1c2ccccc2nc2ccccc12`, the inhibition is 95.7% (active).

Regarding `N/C(=N\OC(=O)N1c2ccccc2Sc2ccccc21)c1ccc(Br)cc1`, the inhibition was 53.2% (active).

For `O=C(OCC(=O)N1CCN(C(=O)c2ccco2)CC1)c1c(Cl)cccc1Cl`, the inhibition is 2.03% (inactive).

`CCOc1cc(/C=N/NC(=O)c2cc(-c3ccccc3)nc3ccccc23)ccc1O`: the inhibition was -10.1% (inactive).

Regarding `O=C1/C(=C\Nc2ccccc2)CCN1c1ncccn1`, the inhibition was -11.4% (inactive).

Regarding `COc1ccccc1N1CCN(c2ccc([N+](=O)[O-])nc2)CC1`, the inhibition is 16.1% (inactive).

With `C=CC1=C(C(=O)O)N2C(=O)[C@@H](NC(=O)/C(=N\OCC(=O)O)c3csc(N)n3)[C@H]2SC1`, the inhibition is 16% (inactive).

As for `Nc1nc(COC(=O)CCC(=O)c2ccc(Cl)cc2)nc(Nc2ccccc2)n1`, the inhibition is -9.75% (inactive).

For the molecule `CCC1CCC2(CC1)NC(=O)N(CC(=O)Nc1ccc(OC)cc1)C2=O` (stereo not drawn), the inhibition is 18.6% (inactive).

As for `CCC(C)Cn1c(O)cc2nn(-c3nc4ccccc4s3)c(=O)c-2c1C` (stereo not drawn), the inhibition was 39.4% (inactive).

For the molecule `Cc1csc(NC(=O)C2CCN(S(=O)(=O)c3ccccc3)CC2)n1`, the inhibition is -1.69% (inactive).

As for `Cc1cccc(-n2ncc(C#N)c2-n2cccc2)c1`, the inhibition is 18.1% (inactive).

Regarding `O=C(NC1(C(F)(F)F)NC(=O)N(Cc2cccnc2)C1=O)c1ccccc1Cl` (stereo not drawn), the inhibition was 1.79% (inactive).

Regarding `Cn1nnnc1SCC(=O)Nc1sccc1C(N)=O`, the inhibition is 0.655% (inactive).

Consider `CN(C)S(=O)(=O)c1ccc(C(=O)NCCN=C2NS(=O)(=O)c3ccccc32)cc1`, for which the inhibition is 7.98% (inactive).

In the case of `CC(C)Cc1nc(Nc2ccc(S(=O)(=O)N3CCCC3)cc2)c2nnn(Cc3ccccc3)c2n1`, the inhibition is 68.6% (active).

As to `COc1ccc(CNC(=O)C(c2ccc(O)cc2)N(Cc2ccco2)C(=O)c2snc(C(N)=O)c2N)cc1` (stereo not drawn), the inhibition was 54.5% (active).

Consider `COc1ccc(/C=C2\SC(=S)N(CCC(=O)Nc3cccc(C(=O)O)c3)C2=O)cc1OC`, for which the inhibition is 0.635% (inactive).

`COc1ccc(N2C(=O)C(O)C2c2ccc(C)cc2)cc1` (stereo not drawn): the inhibition was 17.5% (inactive).

With `CC(Oc1cccc(Cl)c1)C(=O)NC1CC(C)(C)NC(C)(C)C1` (stereo not drawn), the inhibition is 12.5% (inactive).

For the molecule `C=C(C)COc1ccc(-c2nc(N)ncc2-c2ccccc2OC)c(O)c1`, the inhibition was 17.9% (inactive).

As for `CCOC(=O)N1CCC(N2Cc3cccc(C(=O)Nc4c(C)cccc4CC)c3C2=O)CC1`, the inhibition was 12.5% (inactive).

Take `Cc1ccc(C(C(=O)NCC2CCCO2)N(C(=O)c2snc(C(N)=O)c2N)c2ccc(C(C)C)cc2)o1` (stereo not drawn): the inhibition was -3.18% (inactive).

With `Cc1cc(C(=O)COc2ccccc2[N+](=O)[O-])c(C)n1-c1cccc(S(=O)(=O)N2CCOCC2)c1`, the inhibition is 71.1% (active).

For the molecule `COc1ccc(CNC(=O)C[C@H]2C[C@H](C(=O)N3CCOCC3)[C@@]3(CCC4CCCC4)c4[nH]c5ccc(Cl)cc5c4CCN3C2=O)cc1OC`, the inhibition was 92.6% (active).

`COc1ccc(CNC(=O)[C@H](Cc2c[nH]c3ccccc23)NC(C)=O)cc1OC`: the inhibition is 10.9% (inactive).

`CCN(CC(=O)Nc1c(F)cccc1F)C(=O)c1ccc(-c2ccccc2)cc1`: the inhibition was -3.86% (inactive).

Regarding `Cc1ccc2nc3c(cc(C(=O)NCCc4ccccc4)c(=N)n3CC3CCCO3)c(=O)n2c1` (stereo not drawn), the inhibition is 27.8% (inactive).

With `COc1ccc(CC(=O)Nc2ccc(-c3nnc(-c4ccc(C)cc4)o3)cc2)cc1`, the inhibition is 99.8% (active).

On to `O=C(Nc1cc(C(F)(F)F)ccc1Cl)C(=O)N1CCCCC1`, for which the inhibition is 4.88% (inactive).

`COc1ccc(CS(=O)/C(Cl)=C(/Cl)C(=O)Nc2ccc(OC)nc2)cc1` (stereo not drawn): the inhibition is 97.2% (active).

`NC(=O)CCC(NS(=O)(=O)c1ccc(Cl)cc1)C(=O)NCc1ccccc1Cl` (stereo not drawn): the inhibition is 20.8% (inactive).

As to `COc1cc(OC)c2ccc(=O)oc2c1C(CCN1CCN(c2ccccc2)CC1)c1ccc2c(c1)OCO2` (stereo not drawn), the inhibition is 42.4% (inactive).

On to `COC(=O)Nc1ncc(CN2C(=O)c3ccccc3C2=O)s1`, for which the inhibition is 12.4% (inactive).

Turning to `Cc1ncn2cc(-c3ccc(Cl)cc3Cl)[nH]c(=O)c12`, the inhibition was 7.48% (inactive).

As to `COc1ccc(N=Cc2c(O)[nH]c3ccccc23)cc1OC`, the inhibition is 61.3% (active).

On to `Cc1noc(C)c1S(=O)(=O)N(C)C[C@H]1Oc2c(NC(=O)Nc3ccc4c(c3)OCO4)cccc2C(=O)N([C@H](C)CO)C[C@@H]1C`, for which the inhibition is 23.1% (inactive).

`Cc1cccc(Nc2nc3c(S(=O)(=O)c4ccccc4)nnn3c3ccccc23)c1C`: the inhibition is 77.7% (active).

For `COc1ccc(N=C2SC(C(=O)Nc3ccc(F)cc3)CC(=O)N2C)cc1` (stereo not drawn), the inhibition is 15% (inactive).

In the case of `O=C(CC1CCCCC1)NCc1ccc(F)cc1`, the inhibition is -13.5% (inactive).

Regarding `O=C(COC(=O)c1cc(-c2cccs2)nn1-c1ccccc1)Nc1cc([N+](=O)[O-])ccc1Cl`, the inhibition is -2.96% (inactive).

As to `COc1ccc(NC(=O)CN(C)C(=O)/C=C/c2cn(Cc3ccccc3)nc2-c2cccnc2)cc1`, the inhibition is 9.31% (inactive).

As for `CCCCN(CCCC)CC(O)Cn1c2ccccc2c(=O)c2ccccc21` (stereo not drawn), the inhibition was 18.6% (inactive).

As to `CC[C@]1(C(=O)OC)[C@H]2C(=O)N(C)C(=O)[C@H]2[C@H]2CN(C)C(=NCc3ccccc3)N21`, the inhibition was 15.5% (inactive).

In the case of `CC(C)Oc1ccc(C(=O)NCC(=O)Nc2ccc3c(c2)CCC3)cc1`, the inhibition is -15.9% (inactive).

As for `O=C(Cc1cccc2ccccc12)NNC(=O)Nc1ccc(Cl)cc1`, the inhibition is -10% (inactive).

As for `CC(=O)Nc1c2c(nn1-c1cccc(C)c1)CSC2`, the inhibition was 18% (inactive).

On to `O=C(COC(=O)Cn1[nH]c(=O)c2ccccc2c1=O)Nc1c(Cl)cccc1C(F)(F)F`, for which the inhibition was -4.75% (inactive).

Consider `Cc1cccc(C(=O)Nc2ccc(C(=O)N/N=C/c3cccc(C)n3)cc2)c1`, for which the inhibition is 8.86% (inactive).

On to `COc1ccc(CCNC(=O)C2CCCN(S(=O)(=O)c3ccc(OC)cc3)C2)cc1` (stereo not drawn), for which the inhibition was 31.8% (inactive).

As to `CCN1C(=O)N[C@@H](CCc2ccccc2)C(C(=O)OC)=C1C`, the inhibition was 10.9% (inactive).

Regarding `COc1ccc(C)cc1NC(=O)CCCN1C(=O)NC(C)(C)C1=O`, the inhibition is 7.88% (inactive).

On to `CCOc1ccc(CN2CCN(Cc3ccc4cc(F)ccc4n3)CC2CCO)cc1` (stereo not drawn), for which the inhibition was -16.3% (inactive).

Regarding `C=CCn1c2ccccc2c2nnc(SCc3[nH]c(=O)[nH]c3C(=O)CCCCC(=O)OCC)nc21`, the inhibition is 26.8% (inactive).

Regarding `O=C(Cc1ccc(-n2c(=O)[nH]c3ccccc3c2=O)cc1)N1CCN(c2cccc(Cl)c2)CC1`, the inhibition was -17% (inactive).

Consider `Cc1cc(C)c(S(=O)(=O)N2C=CC(C(F)(F)F)=NCC2)c(C)c1`, for which the inhibition was 17.6% (inactive).

Take `COc1cccc2cc(C(N)=O)/c(=N\NC(=O)c3ccccc3)oc12`: the inhibition is 56.6% (active).

For the molecule `CCOC(=O)Cn1c2c(c(-c3ccccc3OC)cc1=O)CCCC2`, the inhibition was -13.8% (inactive).

For `Cc1cccc(NC(=S)NCCN(C2CCCCC2)C2CCCC2)c1`, the inhibition is 44.3% (inactive).

As to `O=C(/C=C/c1ccc(OCc2c(F)cccc2Cl)cc1)N1CCOCC1`, the inhibition is 88.9% (active).

For the molecule `Cc1ccccc1NC(=O)NCC1CCN(Cc2cccc(Cl)c2)CC1`, the inhibition is 8.22% (inactive).

In the case of `Cc1nc(SCC(=O)Nc2cc(C)on2)c2c(C)c(C)sc2n1`, the inhibition is 79.8% (active).

On to `C/C(=N\NC(=O)c1ccc(NS(=O)(=O)c2cccs2)cc1)c1ccc2ccccc2c1`, for which the inhibition was -6.93% (inactive).

Regarding `COc1ccc(-c2nc3n(c(=O)c2C#N)CCS3)c(OC)c1`, the inhibition was 1.98% (inactive).

`Cc1cccc(OCC(O)CN2CCN(S(=O)(=O)c3ccc(C)cc3C)CC2)c1` (stereo not drawn): the inhibition is -4.83% (inactive).

In the case of `CCCNC(=O)OC[C@H]1O[C@H](CCO/N=C/[C@@H](NS(=O)(=O)c2ccc(C)cc2)[C@H](C)/C=C/CC(=O)OC)C=C[C@@H]1Oc1ccc(OC)cc1`, the inhibition is 20.8% (inactive).

On to `CCOC(=O)C1(CCOc2ccccc2)CCN(Cc2cc(OC)c(O)cc2Cl)CC1`, for which the inhibition is 28.9% (inactive).

As for `COc1ccc(CN2CCN(C(=O)c3cc(C4CC4)nn3-c3ccccc3)CC2)cc1F`, the inhibition is 12.7% (inactive).

Turning to `CNC(=O)C1CC(=O)N(c2ccc(OCC(=O)Nc3ccccc3C)cc2)C1` (stereo not drawn), the inhibition is 10.1% (inactive).

Consider `CC(Oc1ccc2ccccc2c1)C(=O)NNC(=S)NC(=O)c1ccco1` (stereo not drawn), for which the inhibition was 19.6% (inactive).

`CC[C@]12c3[nH]c4ccc(Cl)cc4c3CCN1C(=O)[C@@H](CC(=O)NCCCOC)C[C@@H]2C(=O)N1CCN(C(=O)c2ccco2)CC1`: the inhibition is 2.9% (inactive).

For the molecule `CC(C)(O)C(=O)NN(C(=O)c1ccccc1)c1cccc(Br)c1`, the inhibition is -9.41% (inactive).

In the case of `CN(NC(=O)c1ccccc1F)c1nc(C(F)(F)F)nc2ccccc12`, the inhibition was 60.3% (active).

With `O=C(Nc1ccc(Cl)cc1)Nc1ccc(C(=O)N2CCOCC2)cc1`, the inhibition is 9.36% (inactive).

For `CCOC(=O)COn1c(=O)c(-c2ccc(OCC)cc2)[n+]([O-])c2ccccc21`, the inhibition was -23.1% (inactive).

For the molecule `CCOCCCNC(=S)N1CCC(NC(=O)C2CCCCC2)CC1`, the inhibition was 15.2% (inactive).

Turning to `O=S(=O)([N-]c1nc2ccccc2nc1-[n+]1ccc(Cc2ccccc2)cc1)c1ccc(Br)s1`, the inhibition was 71.9% (active).

`COc1ccc(CN2CN(C(C)C)CSC2=S)cc1`: the inhibition was 63.7% (active).

Regarding `c1coc(CNc2ncnc3ccccc23)c1`, the inhibition is -3.14% (inactive).

As for `COC(=O)CSC1=C(C#N)C(c2ccccc2OC)C(C(=O)OC)C(=O)N1` (stereo not drawn), the inhibition was 15.2% (inactive).

For the molecule `CCOn1c(=O)c(=O)n(O)c2ccccc21`, the inhibition was 3.67% (inactive).

Regarding `Cn1cc(S(=O)(=O)N2CCN(c3ccc(F)cc3)CC2)c(=O)n(C)c1=O`, the inhibition was 8.49% (inactive).

As for `COc1ccc(C(=O)Cc2cnn(-c3ccccc3)c2)c(O)c1`, the inhibition is -156% (inactive).

For `O=C1c2ccccc2[C@@H]2C[C@@H](O)[C@H](Nc3ccccc3Cl)CCN12`, the inhibition is 22.5% (inactive).

Turning to `Cc1ccc(S(=O)(=O)N2CCC(N3CCCCCC3)CC2)cc1`, the inhibition is 1.35% (inactive).

In the case of `Cn1c(=O)n(C)c2cc(C(=O)Nc3ccc4c(c3)OCO4)ccc21`, the inhibition is 60.2% (active).
